Laboratory results from PubChem BioAssay.
Values joined by “and” are separate entries in the source; they are usually repeats but may differ in a detail not shown here. Equal entries are not always repeated. Results filed as inconclusive are left out. The source holds several records for some structures; these can differ, active in one and inactive in another. Active and inactive are the calls of the source.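 The calls were made as follows, unless noted: active = thallium flux through the channel raised or lowered by more than 3 SD from vehicle-only wells, actives on both sides; inactive = the rest.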

Experiments:
[1] = P. berghei load reduction in hepatocytes – cell-based, HepG2, luciferase luminescence, HepG2 viability, primary screen (AID 624349; in the data active = parasite load remaining mostly below about 12%, no sharp cut-off; inactive = mostly above about 10%;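 also: 100% = mean of DMSO negative control wells on the same plate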); conditions: P. berghei liver stage in HepG2, luciferase luminescence, concentration not given here; parasite load remaining: stronger effect = lower value; viability: measured here: HepG2 viability without parasites
[2] = tested on: Neuropilin-2 / VEGF-C interaction (human); assay: small molecules blocking Neuropilin-2/VEGF-C interaction – biochemical, microplate binding format, z-score (AID 743281; call rule not given here); conditions: microplate NRP2/VEGF-C binding assay; stronger effect = lower value
[3] = Wnt pathway potentiators raising nuclear beta-catenin – imaging, WNT3A-conditioned medium, mouse C2C12, NPC library, primary screen (AID 1117326; in the data active = nuclear beta-catenin stimulation mostly above about 4.2%, no sharp cut-off; inactive = mostly below about 10%); conditions: stronger effect = higher value
[4] = stimulators of insulin release from INS-1E, primary screen, cell-based, 5 mM glucose, NPC library (AID 1117329;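 active = compound raises insulin release from rat beta cells at 5 mM glucose, no numeric limit stated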); conditions: rat INS-1E insulin secretion, at 10 µM, stronger effect = higher value
[5] = growth inhibition of GSK3B-pretreated HCT116 cells – cell-based, CellTiter-Glo, 0.2 to 20 µM (AID 1117336;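 active = compounds lowering colon cancer cell viability after pretreatment blocking the GSK3B kinase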); conditions: HCT116 viability after GSK3B inhibitor, at 20 µM, stronger effect = higher value
[6] = inhibition of endothelial tube formation, primary screen, imaging, VEGF stimulated, CD31 staining, tube area, NPC library (AID 1117340;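 active = compound that reduces growth-factor-driven endothelial tube area in a mixed cell culture, no cutoff stated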); conditions: VEGF-stimulated ADSC/ECFC co-culture, at 10 µM, stronger effect = higher value
[7] = GLP1 release stimulators, primary, NCI-H716, NPC library (AID 1117341;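 active = compound raises GLP1 secretion from the human gut endocrine cells, with no numeric limit stated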); conditions: NCI-H716 cells, at 10 µM, stronger effect = higher value
[8] = HCT116 colon cancer cell growth inhibition, primary screen, CellTiter-Glo luminescence, NPC library (AID 1117342;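 active = compounds that lower survival of HCT116 colon cancer cells in the luminescence readout, no numeric limit stated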); conditions: at 20 µM (top of the series)
[9] = reduced SW480 viability measured with CellTiter-Glo, NPC library, primary (AID 1117343;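 active = compounds that lower viability of the colon cancer cells in the luminescence readout, with no numeric limit stated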); conditions: CellTiter-Glo luminescence; at 20 µM (top of the series)
[10] = NPC library primary testing for decreased DLD-1 cell viability via CellTiter-Glo (AID 1117346;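 active = compounds that lower survival of DLD-1 colon cancer cells in the luminescence readout, no cutoff given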); conditions: DLD-1 viability, CellTiter-Glo luminescence; at 20 µM (top of the series)
[11] = biological target: 6-phosphogluconate dehydrogenase, decarboxylating (Homo sapiens) (UniProt P52209); assay: inhibition of human phosphogluconate dehydrogenase – biochemical, recombinant enzyme, NADPH absorbance, primary screen (AID 1159550;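 active = at least 20% inhibition of 6-phosphogluconate dehydrogenase activity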); conditions: recombinant 6PGD, NADPH absorbance 341 nm; at 10 µM; stronger effect = higher value
[12] = modulation of C. elegans fzo-1 (AID 1259413; call rule not given here;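 also: fzo-1 mutant C. elegans worms in liquid wells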); conditions: C. elegans fzo-1 modulator screen, mean read-out; stronger effect = higher value
[13] = EMT-state selective cytotoxicity in co-culture – imaging, PC-3E GFP, TEM4-18 mCherry, primary screen (AID 1345086;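 active = compounds killing one labelled cell type while sparing the other, by normalised counts and ratio limits, not self-fluorescent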;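 as to all read-outs here: cells exposed to compound for 72 h before imaging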;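 as to red/green cell ratio (normalised): normalised mesenchymal count divided by normalised epithelial count so high means epithelial killing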); conditions: PC-3E GFP / TEM4-18 mCherry co-culture, imaging cell counts, at 1 µM; for red/green cell ratio (normalised): actives lie on both sides, counts scaled to control wells, 1 = unselective
[14] = tested on: Aerobactin synthetase IucA (Klebsiella pneumoniae); assay: inhibition of K. pneumoniae IucA enzyme – biochemical, Tocris library, absorbance (AID 1345561; call rule not given here;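 also: 100% = enzyme without compound and 0% = no enzyme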); conditions: purified IucA enzyme assay, absorbance (OD) read-out; stronger effect = lower value;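 tested at 8 µM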
[15] = MELAS cybrid and Rieske KO viability enhancers – cell-based, MELAS cybrids, Rieske KO mouse fibroblasts, CellTiter-Glo, primary screen (AID 1508586;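 active = mean z-score across replicates of 1.96 or higher in either the MELAS or the Rieske mutant cell line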;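 also: z relative to plate mean and SD of compound and empty wells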); conditions: low glucose
[16] = biological target: NAD(+) hydrolase SARM1 (Homo sapiens) (UniProt Q6SZW1); assay: blocking NAD cleavage by SARM1 SAM-TIR – cell lysate, NAD-Glo luminescence (AID 1508614;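 active = compound whose remaining NAD level is above about 45 nM, limit read from the data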;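 also: higher remaining NAD means stronger inhibition of SARM1 NADase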); conditions: SAM-TIR HEK293T lysate NADase, at 1 µM, stronger effect = higher value
[17] = biological target: Mitogen-activated protein kinase 7 (Homo sapiens) (UniProt Q13164); assay: Gal4-ERK5 driven luciferase induction – cell-based, HTS, primary screen (AID 1508626;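 active = luciferase signal above three times the same-plate solvent-only control wells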;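 also: luciferase driven by Gal4-ERK5 fusion binding five Gal4 sites before minimal TATA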); conditions: HeLa Gal4-ERK5 transactivation, 18 h, at 5 µM, stronger effect = higher value
[18] = galactose survival enhancers in mitochondrial complex I cybrids – cell-based, galactose medium, ATP luminescence, primary screen (AID 1645843;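 active = z-score of at least 1.8 in each of two replicates, scored against plate mean and spread of sample wells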;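 also: positive z means more ATP and so rescue of galactose-driven cybrid death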); conditions: complex I mutant cybrid cells, 72 h, stronger effect = higher value
[19] = viability loss in pontine glioma line – cell-based, SU-DIPG-IV, MIPE4.0, CellTiter-Glo, qHTS, dose response (AID 1347063; cut-off not given, nearly all actives have AC50 up to about 30 µM;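 also: compound exposure lasted 48 hours before the viability readout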); conditions: CellTiter-Glo ATP luminescence
[20] = viability loss in pontine glioma line – cell-based, SU-DIPG-XIII, MIPE5.0, CellTiter-Glo, qHTS, dose response (AID 1347064; cut-off not given, nearly all actives have AC50 up to about 23 µM;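 also: cells exposed to compound for 48 hours before the viability read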); conditions: CellTiter-Glo ATP luminescence
[21] = viability loss in pontine glioma line – cell-based, SU-DIPG-XXV, MIPE5.0, CellTiter-Glo, qHTS, dose response (AID 1347065; cut-off not given, nearly all actives have AC50 up to about 26 µM;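 also: cells exposed to compound for 48 hours before ATP readout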); conditions: CellTiter-Glo ATP luminescence
[22] = viability loss with induced miR-34 in A549 – imaging, A549 dox-inducible miR-34, nuclei and caspase counts, primary screen (AID 1347080;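 active = compounds whose cell count with miR-34 switched on is under 0.7 times the count with it off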); conditions: A549 miR-34 inducible, Hoechst nuclei count, 48 h
[23] = compounds altering circadian rhythm period length – cell-based, LOPAC library, luminescence reporter (AID 2774; call rule not given here;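 also: values are relative to mean of DMSO wells on each plate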); conditions: circadian reporter cells, at 7 µM, actives lie on both sides
[24] = tested on: Hepatitis C virus NS3 helicase; assay: blockers of NS3h binding to ssDNA – biochemical, fluorescence polarization, LOPAC1280 library, primary screen (AID 687035; in the data active = inhibition above about 37%); conditions: Purified HCV NS3 helicase, Cy5-dT15 ssDNA binding fluorescence polarization; stronger effect = higher value; concentration not given here
[25] = compounds altering Cy5-DNA-NS3h complex signal – biochemical, LOPAC1280, artefact control for HCV NS3 helicase inhibitor project (AID 687037; call rule not given here); conditions: Cy5-DNA-NS3h complex fluorescence interference counterscreen
[26] = signal quenchers or enhancers, Cy5 substrate/SSB – biochemical, NIH Clinical Collection, E. coli SSB, artefact control for HCV NS3 helicase inhibitor project (AID 743268; call rule not given here); conditions: Cy5-oligo bound E. coli SSB, fluorescence interference
[27] = tested on: Hepatitis C virus NS3 helicase; assay: blockers of NS3h binding to DNA – biochemical, fluorescence polarization, NIH Clinical Collection, primary screen (AID 743270; call rule not given here); conditions: NS3 helicase binding to Cy5-dT15 DNA, stronger effect = higher value, concentration not given here
[28] = biological target: Single-stranded DNA-binding protein (Escherichia coli (strain K12)) (UniProt P0AGE0); assay: SSB-ssDNA binding inhibitors – biochemical, fluorescence polarization, NIH Clinical Collection, counter-screen for HCV NS3 helicase inhibitor project (AID 743271; in the data active = inhibition above about 28%); conditions: E. coli SSB-DNA binding, stronger effect = higher value, concentration not given here
[29] = compounds distorting NS3 helicase fluorescence signal – biochemical, NIH Clinical Collection, artefact control for HCV NS3 helicase inhibitor project (AID 743272; call rule not given here;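 also: HCV NS3 helicase with a Cy5 labelled single stranded DNA probe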); conditions: fluorescence interference counterscreen, HCV NS3 helicase assay; stronger effect = lower value
[30] = viability loss in pontine glioma line – cell-based, SU-DIPG-XIII, MIPE4.0, CellTiter-Glo, qHTS, dose response (AID 1347061; cut-off not given, nearly all actives have AC50 up to about 37 µM;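 also: cells exposed to compound for 48 hours before readout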); conditions: CellTiter-Glo ATP luminescence
[31] = viability loss in pontine glioma line – cell-based, JHH-DIPG-1, MIPE4.0, CellTiter-Glo, qHTS, dose response (AID 1347062; cut-off not given, nearly all actives have AC50 up to about 27 µM); conditions: JHH-DIPG-1 viability, CellTiter-Glo ATP luminescence
[32] = growth inhibition of DIPG cells – cell-based, MIPE4.0 library, CellTiter-Glo luminescence, qHTS (AID 1347066; cut-off not given, nearly all actives have AC50 up to about 30 µM;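 also: cells exposed to compound for 48 hours before readout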); conditions: SU-DIPG-VI viability, CellTiter-Glo ATP luminescence
[33] = JHH-DIPG-1 glioma cell viability, MIPE5.0 library, CellTiter-Glo luminescence, qHTS (AID 1347067; cut-off not given, nearly all actives have AC50 up to about 26 µM;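 also: cells exposed to compound for 48 hours before readout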); conditions: JHH-DIPG-1 glioma viability, CellTiter-Glo ATP luminescence
[34] = growth inhibition of DIPG cells – cell-based, MIPE5.0 library, qHTS (AID 1347068; cut-off not given, nearly all actives have IC50 up to about 30 µM); conditions: SU-DIPG-XXV viability
[35] = blockers of cellular phospholipid synthesis – cell-based, LOPAC library, screen 4, primary screen (AID 1347384; call rule not given here); conditions: animal cells, phospholipid biosynthesis inhibition screen; at 10 µM
[36] = tested on: F380Y; assay: BK channel mutant inhibitors and activators – cell-based, U2OS BacMam, thallium flux, beta subunits, selectivity assay, profiling panel (AID 1259406); conditions: U2OS BacMam BK variants, at 30 µM;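 also: initial slope of Thallos dye fluorescence rise after thallium is added; log ratio against the mean of 0.3% DMSO vehicle wells on the same plate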
[37] = tested on: F380Y/beta1; assay: as above; conditions: U2OS BacMam BK variants, at 30 µM
[38] = tested on: F380Y/beta2Delta; assay: as above; conditions: U2OS BacMam BK variants, at 30 µM
[39] = tested on: F380Y/beta4; assay: as above; conditions: U2OS BacMam BK variants, at 30 µM
[40] = biological target: Calcium-activated potassium channel subunit alpha-1 (Homo sapiens) + Leucine-rich repeat-containing protein 26 (Homo sapiens) (UniProt Q12791+Q2I0M4); assay: as above; conditions: U2OS BacMam BK variants, F380Y/Slo1WT/gamma1, at 30 µM
[41] = tested on: R275C; assay: as above; conditions: U2OS BacMam BK variants, at 30 µM
[42] = tested on: R275C/beta1; assay: as above; conditions: U2OS BacMam BK variants, at 30 µM
[43] = tested on: R275C/beta2Delta; assay: as above; conditions: U2OS BacMam BK variants, at 30 µM
[44] = tested on: R275C/beta4; assay: as above; conditions: U2OS BacMam BK variants, at 30 µM
[45] = tested on: R275C/Slo1WT/beta2; assay: as above; conditions: U2OS BacMam BK variants, at 30 µM
[46] = measured here: epithelial PC-3E GFP cell survival
[47] = measured here: mesenchymal TEM4-18 mCherry cell survival
[48] = stronger effect = lower value, cell number ratio, induced over uninduced
[49] = measured here: relative caspase fold change +Dox/-Dox
[50] = measured here: total cells with miR-34 induction, stronger effect = lower value
[51] = measured here: total cells without miR-34 induction

Chain of NAD(+) hydrolase SARM1 (Homo sapiens) (Q6SZW1 whole entry, looked up, the tested form may be a part): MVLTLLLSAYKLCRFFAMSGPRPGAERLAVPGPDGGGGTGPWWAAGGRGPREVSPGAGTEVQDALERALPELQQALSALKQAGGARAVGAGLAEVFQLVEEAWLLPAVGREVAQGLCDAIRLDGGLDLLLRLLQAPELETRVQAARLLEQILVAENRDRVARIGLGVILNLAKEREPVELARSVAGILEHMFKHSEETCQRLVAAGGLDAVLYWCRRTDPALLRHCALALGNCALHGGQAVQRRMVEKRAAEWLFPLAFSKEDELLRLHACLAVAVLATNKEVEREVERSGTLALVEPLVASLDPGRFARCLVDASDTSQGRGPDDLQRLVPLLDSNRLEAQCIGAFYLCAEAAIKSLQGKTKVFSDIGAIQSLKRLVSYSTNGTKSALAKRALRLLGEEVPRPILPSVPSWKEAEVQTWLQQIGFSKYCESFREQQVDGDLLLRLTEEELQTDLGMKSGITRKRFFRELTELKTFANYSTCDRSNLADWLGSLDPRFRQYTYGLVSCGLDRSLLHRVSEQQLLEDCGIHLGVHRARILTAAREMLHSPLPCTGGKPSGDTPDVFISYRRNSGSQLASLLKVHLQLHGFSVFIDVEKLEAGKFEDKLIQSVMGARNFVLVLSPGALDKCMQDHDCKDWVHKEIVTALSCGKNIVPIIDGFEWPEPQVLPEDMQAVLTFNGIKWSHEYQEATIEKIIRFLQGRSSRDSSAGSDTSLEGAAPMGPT
Chain of Mitogen-activated protein kinase 7 (Homo sapiens) (Q13164 whole entry, looked up, the tested form may be a part): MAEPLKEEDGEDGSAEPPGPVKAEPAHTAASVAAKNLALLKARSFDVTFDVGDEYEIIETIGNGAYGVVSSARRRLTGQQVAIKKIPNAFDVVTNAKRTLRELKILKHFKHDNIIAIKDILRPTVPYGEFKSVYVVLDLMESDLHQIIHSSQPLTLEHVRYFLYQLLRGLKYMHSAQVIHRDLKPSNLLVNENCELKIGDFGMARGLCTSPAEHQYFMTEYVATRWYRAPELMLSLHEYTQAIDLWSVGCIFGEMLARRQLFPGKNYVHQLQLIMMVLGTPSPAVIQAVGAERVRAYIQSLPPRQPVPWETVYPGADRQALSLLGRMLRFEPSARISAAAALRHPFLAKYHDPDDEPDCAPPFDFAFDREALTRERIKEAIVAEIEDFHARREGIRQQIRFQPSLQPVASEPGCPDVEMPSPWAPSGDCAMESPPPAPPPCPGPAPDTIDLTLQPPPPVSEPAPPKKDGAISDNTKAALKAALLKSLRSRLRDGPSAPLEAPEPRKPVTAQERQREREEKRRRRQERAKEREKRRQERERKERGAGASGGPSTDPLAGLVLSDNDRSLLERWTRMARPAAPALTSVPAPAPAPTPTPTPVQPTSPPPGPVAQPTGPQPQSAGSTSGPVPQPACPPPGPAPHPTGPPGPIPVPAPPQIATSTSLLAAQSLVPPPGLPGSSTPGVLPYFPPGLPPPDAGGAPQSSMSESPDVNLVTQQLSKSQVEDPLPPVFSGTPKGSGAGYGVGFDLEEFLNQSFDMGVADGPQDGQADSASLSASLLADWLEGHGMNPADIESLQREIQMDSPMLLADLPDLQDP
Chain of 6-phosphogluconate dehydrogenase, decarboxylating (Homo sapiens) (P52209 whole entry, looked up): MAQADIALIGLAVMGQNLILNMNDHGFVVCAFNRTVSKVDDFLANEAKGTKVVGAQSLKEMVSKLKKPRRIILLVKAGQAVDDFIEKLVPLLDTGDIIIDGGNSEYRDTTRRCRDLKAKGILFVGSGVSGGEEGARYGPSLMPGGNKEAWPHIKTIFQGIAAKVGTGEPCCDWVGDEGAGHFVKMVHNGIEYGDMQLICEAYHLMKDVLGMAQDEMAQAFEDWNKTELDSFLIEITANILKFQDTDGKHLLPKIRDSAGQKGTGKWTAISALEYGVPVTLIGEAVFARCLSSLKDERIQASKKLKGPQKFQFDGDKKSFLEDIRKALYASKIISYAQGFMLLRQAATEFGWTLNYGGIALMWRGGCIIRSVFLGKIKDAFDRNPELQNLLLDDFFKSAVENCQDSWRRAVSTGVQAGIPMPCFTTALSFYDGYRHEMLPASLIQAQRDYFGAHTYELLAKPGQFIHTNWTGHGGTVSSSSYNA
Chain of Calcium-activated potassium channel subunit alpha-1 (Homo sapiens) + Leucine-rich repeat-containing protein 26 (Homo sapiens) (Q2I0M4 whole entry, looked up, one chain of several): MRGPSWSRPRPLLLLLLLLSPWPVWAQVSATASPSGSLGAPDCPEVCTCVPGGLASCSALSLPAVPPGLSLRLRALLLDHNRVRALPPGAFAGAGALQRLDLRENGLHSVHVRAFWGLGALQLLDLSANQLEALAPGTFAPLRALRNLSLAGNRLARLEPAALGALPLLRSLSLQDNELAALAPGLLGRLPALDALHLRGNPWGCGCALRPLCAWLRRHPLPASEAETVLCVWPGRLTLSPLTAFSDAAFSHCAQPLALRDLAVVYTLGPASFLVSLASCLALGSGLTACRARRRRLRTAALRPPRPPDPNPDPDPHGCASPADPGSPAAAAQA

CCOC(=O)C1=C(COCCN)NC(C)=C(C(=O)OC)C1c1ccccc1Cl (configuration not stated)
1.13: normalised cell number [13, 47]
inactive: parasite load remaining [1] 22.9% and 39.3% and 49.9% | z-score [2] -0.363 | insulin secretion stimulation [4] 11.6% | GLP1 secretion stimulation [7] 0.5% | inhibition [11] 3.33% | mean signal [12] 214 | red/green cell ratio (normalised) [13] 0.9 | remaining activity [14] 107% | z-score ([15]; MELAS cybrid survival, CellTiter-Glo 48 h, stronger effect = higher value) -0.269 and 0.142 and -0.356 | remaining NAD [16] 10 nM | luciferase signal [17] 104 AU | z-score [18] -0.815 and -0.625 and 0.7
1.26: normalised cell number [13, 46]
0.139 and -0.0453 and -0.413: z-score ([15]; Rieske KO mouse fibroblast survival, CellTiter-Glo 72 h)
107% and 67.5% and 111%: viability [1]
active: nuclear beta-catenin stimulation ([3]; at 10 µM) 87.9% | viability decrease [5] 99.2% | tube area decrease [6] 87.8% | inhibition of viability [8] 99.3% | viability decrease (inhibition) [9] 102% | viability decrease (inhibition) [10] 92%
10%: nuclear beta-catenin stimulation ([3]; stimulation, at 2 µM)

C[C@@H]1CC(=O)NN=C1c1ccc(NN=C(C#N)C#N)cc1
8720: cell count [22, 50]
41.6% (active) and 22.4% (inactive): tube area decrease [6]
1.03: normalised cell number [13, 46]
0% and -0.4%: nuclear beta-catenin stimulation ([3]; stimulation, at 2 µM)
active: AC50 [19] 23.5 µM | AC50 [20] 18.6 µM | AC50 [21] 9.34 µM
inactive: nuclear beta-catenin stimulation ([3]; at 10 µM) 7.5% and 2.8% | insulin secretion stimulation [4] -2.9% and -1.5% | viability decrease [5] -8.85% and 2.3% | GLP1 secretion stimulation [7] 1.1% and -7% | inhibition of viability [8] -20.6% and 6.9% | viability decrease (inhibition) [9] 30.7% and -5.7% | viability decrease (inhibition) [10] 12.6% and 21.9% | red/green cell ratio (normalised) [13] 1.17 | fold change [22, 48] 0.967 | remaining NAD [16] 10 nM
0.752: fold change [22, 49]
9020: cell count [22, 51]
1.21: normalised cell number [13, 47]

CC(=O)OCC(=O)[C@@]1(O)CC[C@H]2[C@@H]3CCC4=CC(=O)CC[C@]4(C)[C@H]3C(=O)C[C@@]21C
10700 and 11200: cell count [22, 51]
0.9%: nuclear beta-catenin stimulation ([3]; stimulation, at 2 µM)
inactive: period change [23] -0.03 h | parasite load remaining [1] 71.9% | inhibition [24] -3% | fluorescence ratio (interference) [25] 0.9 | fluorescence ratio [26] 1.07 | inhibition [27] -0.45% | inhibition [28] -0.48% | fluorescence ratio [29] 1.01 | nuclear beta-catenin stimulation ([3]; at 10 µM) 1.3% | insulin secretion stimulation [4] 2.1% | viability decrease [5] 3.8% | tube area decrease [6] -2.1% | GLP1 secretion stimulation [7] 7% | inhibition of viability [8] -5.5% | viability decrease (inhibition) [9] -2.6% | viability decrease (inhibition) [10] -11.3% | inhibition [11] -3.27% | outcome [30] | outcome [31] | outcome [19] | outcome [21] | outcome [32] | outcome [33] | outcome [34] | fold change [22, 48] 0.993 and 0.93 | outcome [35] | remaining NAD [16] 10 nM | luciferase signal [17] 28 AU | log fold change Tl+ flux [36] -0.00173 | log fold change Tl+ flux [37] 0.0066 | log fold change Tl+ flux [38] -0.0255 | log fold change Tl+ flux [39] -0.0455 | log fold change Tl+ flux [40] -0.0083 | log fold change Tl+ flux [41] 0.0275 | log fold change Tl+ flux [42] -0.0466 | log fold change Tl+ flux [43] -0.00407 | log fold change Tl+ flux [44] -0.00976 | log fold change Tl+ flux [45] 0.0162
95.8%: viability [1]
0.82 (inactive) and 2.46 (active): z-score [18]
10600 and 10400: cell count [22, 50]
1.87 and 1.55: fold change [22, 49]
